# PubChem BioAssay (NCI)
# The panel holds about 83,000 compounds, 20% with a hit somewhere; the sample as a whole holds those more often.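 Testing used 96-well plates and a 48-hour single-concentration exposure. Example: -40 means 40% of the starting cells died.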 A number with no mark means an inactive call. Calls of active or inactive are those of the source. How the source made its calls: active means growth percent below 10; inactive means the rest.
# Columns and labels:
# Assay in all cases: NCI-60 one-dose screen, 48 h (100 = growth as untreated, 0 = no growth, -100 = all killed)
# Settings in all cases: 10 µM unless noted
# [1] = tested on: HCT-15 colon
# [2] = tested on: HT29 colon
# [3] = tested on: SNB-75 CNS
# [4] = tested on: SNB-19 CNS
# [5] = tested on: U251 CNS
# [6] = tested on: PC-3 prostate
# [7] = tested on: SK-MEL-5 melanoma
# [8] = tested on: UACC-62 melanoma
# [9] = tested on: LOX IMVI melanoma
# [10] = tested on: SK-MEL-28 melanoma
SMILES,growth [1],growth [2],growth [3],growth [4],growth [5],growth [6],growth [7],growth [8],growth [9],growth [10]
CC(=O)OC1C(OC/C2=C/C3[C@@H](C(C)C)CC=C(C)[C@@H]3CC(OC(=O)/C=C/c3cn(C)cn3)[C@]3(C)C=C[C@@]2(O)O3)OCC(O)C1O (stereo partly drawn),36.2%,8.89% (active),-28.6% (active),37%,18.2%,26.5%,7.53% (active),26.5%,35.2%,45.7%
[Cl][Hg][n]1c(-c2ccco2)nc2ccccc21,92%,104%,91.7%,93.1%,91.5%,98.5%,97%,95.8%,15.4%,108%
CC1CCCC(C[N+](C)(C)C)C1=O (stereo not drawn),108%,105%,95.2%,96.6%,105%,93.6%,99.5%,90%,50.2%,108%
COc1ccc(N(CC(=O)NCCC[Te]c2ccccc2)C(=O)CNC(=O)OC(C)(C)C)cc1,11.3%,-36.8% (active),57.9%,33%,12.4%,8.59% (active),41.4%,89.2%,17.6%,105%
COc1ccc(/C=C\c2cc(OC)c(OC)c(OC)c2)c(NS(=O)(=O)c2ccc(C)cc2)c1O,15.1%,17.4%,41.6%,48.1%,20.7%,36.3%,-42.3% (active),53%,18.3%,61.7%
C[S+]1C=Cc2ccccc2C1c1ccc(Cl)cc1 (stereo not drawn),96.8%,84.9%,-70.7% (active),110%,67%,73.5%,99.3%,95.8%,91.1%,103%
O=c1[nH]c2ccc([N+](=O)[O-])cc2c(=O)o1,99%,113%,113%,102%,106%,92.8%,95.3%,100%,,105%
CCOP(=O)(Cc1ccc(C#N)cc1)OCC,108%,92.2%,106%,97.3%,95.6%,84.7%,104%,94.1%,98.3%,107%
O=C(c1ccccc1O)c1[nH]c(Cl)c(Cl)c1-n1c(C(=O)c2ccccc2O)cc(Cl)c1Cl,9.94% (active),4.28% (active),-1.42% (active),9.34% (active),-11.8% (active),-13.4% (active),-77.9% (active),-22% (active),,14.2%
C[C@@]12CC[C@@H](O)C[C@@H]1CC[C@H]1[C@H]2CC[C@@]2(C)[C@H](c3ccc(=O)oc3)CC[C@@]12O,-79.7% (active),-67.5% (active),-85% (active),-99.8% (active),-81.3% (active),-22.5% (active),-68.6% (active),-71% (active),-74.9% (active),-43% (active)
Cc1ccc(C(=O)NCCCOc2ccc(N3C(N)=NC(N)=NC3(C)C)cc2Cl)cc1S(=O)(=O)F,102%,59.4%,87.6%,72.2%,37.6%,28.5%,32.9%,30.1%,,104%
O=[N+]([O-])c1cc(I)cc([N+](=O)[O-])c1,90.2%,109%,93.2%,113%,107%,92.5%,95.2%,103%,91.8%,116%
Nc1nc([Se])c2ncn(C3OC(CO)C(O)C3O)c2n1 (stereo not drawn),85.6%,55.2%,96.7%,98%,94.6%,93.4%,92.2%,68.5%,10.1%,98.9%
CO[C@H]1CC[C@@]2(C)C(=CC[C@@H]3[C@@H]2CC[C@]2(C)C(=O)C(=O)C[C@@H]32)C1,103%,106%,103%,94.8%,104%,84.2%,99%,92.5%,,117%
CC[C@H](C)[C@H](NC(=O)c1cccn1C)C(=O)N(C)[C@H](C[C@@H](OC(C)=O)c1nc(C(=O)N[C@@H](Cc2ccccc2)C[C@H](C)C(=O)OC)cs1)C(C)C,12%,-18.1% (active),33.4%,35.4%,12.3%,21.2%,-29.1% (active),40.4%,,68.8%
CNC(=O)Oc1cccc(C(F)(F)F)c1,117%,108%,113%,103%,114%,104%,105%,97.7%,,105%
CCC(C)(C)[C@H](NC(=O)[C@H]1CCCCN1C)C(=O)N(C)[C@H](C[C@@H](OC(C)=O)c1nc(C(=O)N[C@@H](Cc2ccccc2)C[C@H](C)C(=O)O)cs1)C(C)C,6.87% (active),-2.9% (active),6.25% (active),17.8%,12.1%,24.9%,-18.1% (active),30.9%,16.1%,44.6%
CCOc1ccc(/C=C/[N+](=O)[O-])cc1,51.1%,9.84% (active),90.6%,91.2%,60.1%,77.4%,74.4%,92.8%,62.9%,110%
COC(=O)C12CC(NC(=O)c3csc([C@@H](C[C@H](C(C)C)N(C)C(=O)[C@@H](NC(=O)[C@H]4CCCCN4C)C4CC4)OC(C)=O)n3)(C1)C2,14.1%,-8.13% (active),43.4%,39.6%,11.8%,23.4%,-22.5% (active),58.6%,15.7%,60.1%
CCOC(=O)[C@@H](C)C[C@H](Cc1ccccc1)NC(=O)c1nc([C@@H](C[C@H](C(C)C)N(C)C(=O)[C@@H](NC(=O)[C@H]2CCCCN2C)C(C)C)OC(C)=O)sc1CCOCc1ccccc1,-30.5% (active),-50.7% (active),-11.2% (active),4.69% (active),-32.4% (active),5.66% (active),-39.7% (active),4.15% (active),-54.4% (active),-23.7% (active)
C[C@@H]1C[C@@]2(C)[C@@H](CC[C@@H]3[C@@H]2CC[C@]2(C)C(=O)CC[C@@H]32)CC1=O,103%,91.8%,86.2%,96.7%,101%,97.3%,114%,99.4%,98.5%,76.7%
CN(CCCCN(C)CCOS(C)(=O)=O)CCOS(C)(=O)=O,89.4%,86.9%,88.5%,94.7%,71.8%,85.3%,84.4%,56.1%,,95.1%
C=C1C(=O)O[C@H]2[C@H]1CC/C(COC(=O)C(=O)c1cn(Cc3ccccc3)c3ccccc13)=C\CC[C@@]1(C)O[C@@H]21,-45.6% (active),-40.2% (active),-75.2% (active),3.39% (active),-88.7% (active),-57.9% (active),-96.6% (active),-87.4% (active),-93.3% (active),-47.1% (active)
CC1=C(CCCNS(C)(=O)=O)C2=C(C)C3(CC3)[C@@](C)(O)C(=O)C2=C1,4.29% (active),-2.04% (active),-60.6% (active),8.19% (active),1.79% (active),6.58% (active),-89.8% (active),-52.7% (active),2.21% (active),-28.4% (active)
